Results on 25 compounds are retold here after the supplement of paper PMC8285479.

Structures are written as SMILES. ± gives the standard deviation of the averaged measurements. Whole data set: some 1,900 compounds, median “normalised cell viability (NPI; 0 = phenylarsine oxide control, 1 = DMSO control)” near 1, cut for the lowest 2% near 0.039. Many of the other results were omitted from the sample, so the lowest values are more common in it than they were.

The test has as its system NCI-H1944. Briefly: normalised cell viability (NPI; 0 = phenylarsine oxide control, 1 = DMSO control) (fraction of DMSO control); NCI-H1944 is a non-small cell lung cancer line; higher = more viable cells (less compound toxicity). Particulars: 6 days.
[1] abbreviates: glucocorticoid arm: hydrocortisone 2.75 uM co-treatment, compound 1 µM.
[2] abbreviates: glucocorticoid arm: hydrocortisone 2.75 uM co-treatment, compound 5 µM.
[3] abbreviates: glucocorticoid arm: hydrocortisone 2.75 uM pre-treated 2 days and continued, compound 1 µM.
[4] abbreviates: glucocorticoid arm: hydrocortisone 2.75 uM pre-treated 2 days and continued, compound 5 µM.
[5] abbreviates: glucocorticoid arm: vehicle, compound 1 µM.
Where [6] appears, read: glucocorticoid arm: vehicle, compound 5 µM.
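Also: CTB read-out in 384-well plates, triplicate wells, NPI normalised per plate against 1 µM phenylarsine oxide (0) and 0.1% DMSO (1) controls.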

In the case of `O=C(OCCN1CCOCC1)C1(c2ccccc2)CCCCC1`, the normalised cell viability by setting is: under setting [1], 1.01 ± 0.011; under setting [2], 1.03 ± 0.088; under setting [3], 1.02 ± 0.015; under setting [4], 0.891 ± 0.21; under setting [5], 1.017 ± 0.0058; under setting [6], 1.03 ± 0.011.
Consider `CCS(=O)(=O)Nc1ccc2[nH]c(O)c(C(=Nc3ccc(CN4CCCCC4)cc3)c3ccccc3)c2c1` [Hesperadin], for which the normalised cell viability runs as follows: under setting [1], 0.435 ± 0.035; under setting [2], 0.396 ± 0.068; under setting [3], 0.419 ± 0.087; under setting [4], 0.51 ± 0.08; under setting [5], 0.371 ± 0.08; under setting [6], 0.218 ± 0.035.
As for `CCCCCCCCCC(=O)NC(CN1CCOCC1)[C@H](O)c1ccccc1` (mixture of isomers), the normalised cell viability runs as follows: under setting [1], 1.01; under setting [2], 0.9997 ± 0.0096; under setting [3], 1.02 ± 0.026; under setting [4], 1.01 ± 0.024; under setting [5], 1.01; under setting [6], 0.997 ± 0.014.
For the compound `CC(C)C[C@H](NC(=O)[C@H](CCc1ccccc1)NC(=O)CN1CCOCC1)C(=O)N[C@@H](Cc1ccccc1)C(=O)N[C@@H](CC(C)C)C(=O)[C@@]1(C)CO1` [Carfilzomib (PR-171)], the normalised cell viability is, setting by setting: under setting [1], 0.0181 ± 0.0047; under setting [2], 0.000755 ± 0.00097; under setting [3], 0.777 ± 0.051; under setting [4], 0.12 ± 0.025; under setting [5], 0.0054 ± 0.0013; under setting [6], -0.000926 ± 0.0006.
On to `CC(C)C[C@H](NC(=O)[C@H](CCc1ccccc1)NC(=O)CN1CCOCC1)C(=O)N[C@@H](Cc1ccccc1)C(=O)N[C@@H](CC(C)C)C(=O)[C@@]1(C)CO1` [Carfilzomib], for which the normalised cell viability came out at 0.0119 ± 0.0019 under setting [1]; 0.198 ± 0.017 under setting [2]; 0.652 ± 0.035 under setting [3]; 0.986 ± 0.013 under setting [4]; 0.00203 ± 0.0017 under setting [5]; 0.0026 ± 0.00057 under setting [6].
`CNC(=N)NCCC[C@H](N)C(=O)O` [NG-Monomethyl-L-arginine acetate]: the normalised cell viability under setting [1] was found to be 1.001 ± 0.009; the normalised cell viability under setting [2] came out at 0.985 ± 0.022; the normalised cell viability under setting [3] was 1.001 ± 0.0081; the normalised cell viability under setting [4] turned out to be 0.879 ± 0.24; the normalised cell viability under setting [5] was 0.9883 ± 0.0097; the normalised cell viability under setting [6] is 0.991 ± 0.0079.
Regarding `S=C=Nc1cccc(NC(=S)NCCCCNC(=S)Nc2cccc(N=C=S)c2)c1`, the normalised cell viability runs as follows: under setting [1], 1.04 ± 0.04; under setting [2], 1.05 ± 0.015; under setting [3], 1.02 ± 0.033; under setting [4], 1.04 ± 0.032; under setting [5], 1.017 ± 0.0058; under setting [6], 1.003 ± 0.0058.
With `CCc1cccc(N(C)C(=N)Nc2cccc3ccccc23)c1`, the normalised cell viability is, setting by setting: under setting [1], 0.999 ± 0.027; under setting [2], 0.918 ± 0.012; under setting [3], 1.006 ± 0.0069; under setting [4], 0.967 ± 0.013; under setting [5], 1.003 ± 0.0064; under setting [6], 1.01 ± 0.01.
For the compound `COc1ccc2c(c1)c(CC(=O)O)c(C)n2Cc1ccc(F)cc1` [1-(4-Fluorobenzyl)-5-methoxy-2-methylindole-3-acetic acid], the normalised cell viability runs as follows: under setting [1], 0.987 ± 0.014; under setting [2], 0.977 ± 0.017; under setting [3], 0.983 ± 0.028; under setting [4], 0.982 ± 0.013; under setting [5], 0.9717 ± 0.0076; under setting [6], 0.974 ± 0.0027.
`COC(=O)Nc1ccc(-c2nc(N3CCOCC3)c3cnn(C4CCN(C(=O)OC)CC4)c3n2)cc1`: the normalised cell viability reads like this: under setting [1], 0.505 ± 0.038; under setting [2], 0.753 ± 0.013; under setting [3], 0.563 ± 0.029; under setting [4], 0.769 ± 0.067; under setting [5], 0.476 ± 0.02; under setting [6], 0.924 ± 0.015.
`CCn1nnc2c(N3CCOCC3)nc(-c3ccc(NC(=O)Nc4ccc(C(=O)N5CCN(C)CC5)cc4)cc3)nc21`: the normalised cell viability came to 0.201 ± 0.0067 under setting [1]; 0.375 ± 0.015 under setting [2]; 0.287 ± 0.01 under setting [3]; 0.543 ± 0.024 under setting [4]; 0.077 ± 0.01 under setting [5]; 0.22 ± 0.016 under setting [6].
For `CN(C)C1CCN(C(=O)c2ccc(NC(=O)Nc3ccc(-c4nc(N5CCOCC5)nc(N5CCOCC5)n4)cc3)cc2)CC1`, the normalised cell viability was found to be 0.231 ± 0.011 under setting [1]; 0.105 ± 0.0056 under setting [2]; 0.311 ± 0.026 under setting [3]; 0.147 ± 0.012 under setting [4]; 0.0929 ± 0.0075 under setting [5]; 0.0212 ± 0.0032 under setting [6].
Take `C=CS(=O)(=O)NC1CCN(C(=O)CNc2cc(I)c(Cl)cc2OC)CC1` [K-Ras(G12C) inhibitor 9]: the normalised cell viability came out at 1.03 ± 0.01 under setting [1]; 1.07 ± 0.029 under setting [2]; 1.04 under setting [3]; 1.04 ± 0.025 under setting [4]; 0.993 ± 0.0036 under setting [5]; 0.996 ± 0.014 under setting [6].
For `C[N+](C)(C)CC=O` [Betaine aldehyde chloride], the normalised cell viability was 0.9877 ± 0.0021 under setting [1]; 0.993 ± 0.012 under setting [2]; 0.9913 ± 0.0081 under setting [3]; 0.993 ± 0.0085 under setting [4]; 0.9647 ± 0.0015 under setting [5]; 0.9803 ± 0.0015 under setting [6].
For `NC[C@@H](O)c1ccc(O)c(O)c1` [L(-)-Norepinephrine bitartrate], the normalised cell viability was 1 ± 0.018 under setting [1]; 0.971 ± 0.011 under setting [2]; 1 ± 0.021 under setting [3]; 0.968 ± 0.0085 under setting [4]; 0.98 ± 0.017 under setting [5]; 0.9767 ± 0.0011 under setting [6].
Consider `Nc1nc2c(nc(Br)n2C2OC3COP(=O)(O)O[C@@H]3C2O)c(=O)[nH]1` (stereo not given in full) [8-Bromo-cGMP sodium], for which the normalised cell viability under setting [1] turned out to be 1.023 ± 0.0058; the normalised cell viability under setting [2] came out at 1.02; the normalised cell viability under setting [3] was 1.02 ± 0.01; the normalised cell viability under setting [4] turned out to be 1 ± 0.028; the normalised cell viability under setting [5] was determined as 1.01 ± 0.011; the normalised cell viability under setting [6] is 1.01 ± 0.015.
As to `CCN(CC)CCCC(C)Nc1nc(C)cc(Nc2ccc3nc(C)cc(N)c3c2)n1` (stereo not given), the normalised cell viability is, setting by setting: under setting [1], 0.845 ± 0.0082; under setting [2], 0.444 ± 0.019; under setting [3], 0.888 ± 0.01; under setting [4], 0.688 ± 0.036; under setting [5], 1 ± 0.013; under setting [6], 0.119 ± 0.0062.
Regarding `CCc1ccc(OCc2ccccc2C(=O)Nc2ccc3nc(C)cc(N)c3c2)cc1`, the normalised cell viability by setting is: under setting [1], 1.04 ± 0.011; under setting [2], 0.00134 ± 0.00041; under setting [3], 1.05 ± 0.017; under setting [4], 0.00123 ± 0.00019; under setting [5], 1.023 ± 0.0058; under setting [6], 0.00113 ± 0.0006.
With `Cc1cc([C@@H](C)Nc2ccccc2C(=O)O)c2nc(N3CCOCC3)cc(=O)n2c1`, the normalised cell viability runs as follows: under setting [1], 0.878 ± 0.043; under setting [2], 0.764 ± 0.062; under setting [3], 0.879 ± 0.023; under setting [4], 0.791 ± 0.03; under setting [5], 0.9667 ± 0.0091; under setting [6], 0.899 ± 0.035.
Turning to `CCCC(CCC)C(=O)NO` [Valproic acid hydroxamate], the normalised cell viability was found to be 1 ± 0.022 under setting [1]; 1.01 ± 0.022 under setting [2]; 1.01 ± 0.016 under setting [3]; 1.02 ± 0.016 under setting [4]; 0.9982 ± 0.0077 under setting [5]; 0.9988 ± 0.0092 under setting [6].
Take `NC1CCN(O)C1=O` (racemic): the normalised cell viability came out at 0.983 ± 0.011 under setting [1]; 0.999 ± 0.011 under setting [2]; 0.9857 ± 0.0051 under setting [3]; 0.984 ± 0.023 under setting [4]; 0.985 ± 0.013 under setting [5]; 0.98733 ± 0.00058 under setting [6].
Take `CC(C)C[C@H](NC(=O)CNC(=O)c1cc(Cl)ccc1Cl)B1OC(=O)CC(CC(=O)O)(C(=O)O)O1` (stereo not given in full): the normalised cell viability reads like this: under setting [1], 0.98 ± 0.014; under setting [2], 0.835 ± 0.018; under setting [3], 1.047 ± 0.0058; under setting [4], 1.04 ± 0.015; under setting [5], 0.263 ± 0.024; under setting [6], 0.0378 ± 0.0053.
`CC(C)C[C@H](NC(=O)CNC(=O)c1cc(Cl)ccc1Cl)B(O)O`: the normalised cell viability runs as follows: under setting [1], 0.978 ± 0.0095; under setting [2], 0.886 ± 0.03; under setting [3], 1.04 ± 0.01; under setting [4], 1.04 ± 0.011; under setting [5], 0.311 ± 0.032; under setting [6], 0.0506 ± 0.0038.
For the compound `CCCCCCCCCCCCCCCCCCNC(=O)OCC(COP(=O)([O-])OCC[n+]1ccsc1)OC` (stereo not given), the normalised cell viability is, setting by setting: under setting [1], 0.9967 ± 0.0035; under setting [2], 1.02 ± 0.011; under setting [3], 1.02 ± 0.024; under setting [4], 1.01 ± 0.015; under setting [5], 0.997 ± 0.0017; under setting [6], 0.82 ± 0.33.
Regarding `COc1ccc(CCNC[C@@H](O)c2ccc(O)cc2)cc1OC` [R(-)-Denopamine], the normalised cell viability reads like this: under setting [1], 1.01 ± 0.01; under setting [2], 1.017 ± 0.0058; under setting [3], 1.02 ± 0.017; under setting [4], 1.013 ± 0.0058; under setting [5], 1.01; under setting [6], 1.01 ± 0.014.
